Experimental data as given in PMC7862700, “An all-to-all approach to the identification of sequence-specific readers for epigenetic DNA modifications on cytosine”.

Legend:
Test in all cases: DAPPL (digital affinity profiling via proximity ligation, sequencing); 10 mM Tris-HCl pH 7.5, 50 mM NaCl, 1 mM DTT, 4% glycerol, room temperature, 30 min; GST-TFs on glutathione beads, 16-mer random dsDNA library, 0.1% formaldehyde crosslink after washing; high values mean tight binding
Details in all cases: protein: recombinant; tags: N-terminal GST; dsDNA, one strand shown
FEV = biological target: T1, FEV (Homo sapiens, UniProt Q99581 1-238)
T1 sequence: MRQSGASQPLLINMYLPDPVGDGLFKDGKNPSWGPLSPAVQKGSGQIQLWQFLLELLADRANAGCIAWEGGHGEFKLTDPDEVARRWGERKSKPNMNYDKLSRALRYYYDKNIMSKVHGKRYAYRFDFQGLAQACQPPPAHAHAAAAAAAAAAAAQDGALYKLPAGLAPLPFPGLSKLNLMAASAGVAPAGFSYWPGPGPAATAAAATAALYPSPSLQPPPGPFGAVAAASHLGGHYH
Procedure, shortened: (§1)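 Pools were built from human transcription factors expressed in yeast as GST fusions, captured on glutathione beads and DNA-barcoded, along with a tag-only sample. Incubation with 200 nmole of a 16-mer random double-stranded DNA library lasted 30 min at room temperature in Tris/NaCl/DTT/glycerol buffer, and was followed by washing, 0.1% formaldehyde crosslinking, proximity ligation, PCR amplification and Illumina NextSeq500 sequencing. Binding signal is the quotient of each hexamer's read frequency for a factor and its frequency for the tag-only sample.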

SPIC = biological target: T2, SPIC (Homo sapiens, UniProt Q8N5J4 1-248)
T2 sequence: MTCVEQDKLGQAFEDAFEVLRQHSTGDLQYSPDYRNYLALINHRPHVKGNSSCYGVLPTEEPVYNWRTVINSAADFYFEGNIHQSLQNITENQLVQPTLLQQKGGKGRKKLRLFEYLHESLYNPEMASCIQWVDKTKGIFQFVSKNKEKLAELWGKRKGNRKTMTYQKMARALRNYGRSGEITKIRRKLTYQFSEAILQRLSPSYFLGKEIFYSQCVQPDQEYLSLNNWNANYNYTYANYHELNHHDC
Procedure, shortened: as §1

ERF = biological target: T3, ERF (Homo sapiens, UniProt P50548 1-548)
T3 sequence: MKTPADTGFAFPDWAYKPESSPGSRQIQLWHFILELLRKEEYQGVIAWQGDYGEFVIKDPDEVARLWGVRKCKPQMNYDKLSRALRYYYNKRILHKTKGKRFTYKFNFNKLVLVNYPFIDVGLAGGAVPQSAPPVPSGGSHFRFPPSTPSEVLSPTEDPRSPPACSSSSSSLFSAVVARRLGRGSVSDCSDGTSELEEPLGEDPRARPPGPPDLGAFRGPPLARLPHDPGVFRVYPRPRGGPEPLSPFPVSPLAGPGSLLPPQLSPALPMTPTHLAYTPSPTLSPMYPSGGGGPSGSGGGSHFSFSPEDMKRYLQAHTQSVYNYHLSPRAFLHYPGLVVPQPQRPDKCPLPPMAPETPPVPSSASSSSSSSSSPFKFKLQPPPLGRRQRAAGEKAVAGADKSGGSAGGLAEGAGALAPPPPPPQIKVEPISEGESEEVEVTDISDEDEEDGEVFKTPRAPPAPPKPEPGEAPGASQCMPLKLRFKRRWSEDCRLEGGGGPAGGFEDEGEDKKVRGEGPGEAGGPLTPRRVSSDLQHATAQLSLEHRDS
Procedure, shortened: as §1

ETV3L = biological target: T4, ETV3L (Homo sapiens, UniProt Q6ZN32 1-361)
T4 sequence: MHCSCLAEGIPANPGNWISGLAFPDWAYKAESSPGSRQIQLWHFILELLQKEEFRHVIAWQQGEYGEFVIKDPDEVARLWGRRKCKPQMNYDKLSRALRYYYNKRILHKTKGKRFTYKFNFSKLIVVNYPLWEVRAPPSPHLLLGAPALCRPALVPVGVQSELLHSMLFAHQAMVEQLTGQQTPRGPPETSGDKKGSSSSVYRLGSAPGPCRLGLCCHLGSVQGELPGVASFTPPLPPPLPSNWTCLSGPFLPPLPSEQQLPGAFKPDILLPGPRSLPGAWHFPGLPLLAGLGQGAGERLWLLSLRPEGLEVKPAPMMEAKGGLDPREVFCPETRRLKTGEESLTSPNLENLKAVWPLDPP
Procedure, shortened: as §1

SPDEF = biological target: T5, SPDEF (Homo sapiens, UniProt O95238 1-335)
T5 sequence: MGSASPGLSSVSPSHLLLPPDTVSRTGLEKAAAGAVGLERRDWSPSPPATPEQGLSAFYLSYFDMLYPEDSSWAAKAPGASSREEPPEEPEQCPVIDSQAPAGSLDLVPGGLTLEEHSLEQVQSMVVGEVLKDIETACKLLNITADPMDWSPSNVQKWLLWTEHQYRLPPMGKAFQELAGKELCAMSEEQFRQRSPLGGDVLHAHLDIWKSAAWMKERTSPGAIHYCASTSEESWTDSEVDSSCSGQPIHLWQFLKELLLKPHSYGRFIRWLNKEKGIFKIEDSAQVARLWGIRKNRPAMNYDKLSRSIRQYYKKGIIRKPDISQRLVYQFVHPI
Procedure, shortened: as §1

ETV7 = biological target: T6, ETV7 (Homo sapiens, UniProt Q9Y603 1-341)
T6 sequence: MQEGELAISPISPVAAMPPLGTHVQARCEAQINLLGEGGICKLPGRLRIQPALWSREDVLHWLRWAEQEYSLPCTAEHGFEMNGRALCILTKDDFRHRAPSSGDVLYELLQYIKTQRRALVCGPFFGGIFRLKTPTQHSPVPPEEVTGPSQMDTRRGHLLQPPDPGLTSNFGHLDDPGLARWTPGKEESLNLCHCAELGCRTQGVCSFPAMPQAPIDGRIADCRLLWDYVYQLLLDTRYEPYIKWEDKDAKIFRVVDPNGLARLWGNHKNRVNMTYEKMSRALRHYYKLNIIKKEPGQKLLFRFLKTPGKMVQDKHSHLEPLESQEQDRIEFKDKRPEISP
Procedure, shortened: as §1

ETV3 = biological target: T7, ETV3 (Homo sapiens, UniProt P41162-2 1-143)
T7 sequence: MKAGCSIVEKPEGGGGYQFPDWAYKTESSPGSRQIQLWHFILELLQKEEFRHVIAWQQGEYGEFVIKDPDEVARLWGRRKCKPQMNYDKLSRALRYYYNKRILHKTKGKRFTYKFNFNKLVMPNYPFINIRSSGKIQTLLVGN
Procedure, shortened: as §1

ETV6 = ETV6 (Homo sapiens, UniProt P41212 1-452)
ETV6, sequence (P41212 whole entry): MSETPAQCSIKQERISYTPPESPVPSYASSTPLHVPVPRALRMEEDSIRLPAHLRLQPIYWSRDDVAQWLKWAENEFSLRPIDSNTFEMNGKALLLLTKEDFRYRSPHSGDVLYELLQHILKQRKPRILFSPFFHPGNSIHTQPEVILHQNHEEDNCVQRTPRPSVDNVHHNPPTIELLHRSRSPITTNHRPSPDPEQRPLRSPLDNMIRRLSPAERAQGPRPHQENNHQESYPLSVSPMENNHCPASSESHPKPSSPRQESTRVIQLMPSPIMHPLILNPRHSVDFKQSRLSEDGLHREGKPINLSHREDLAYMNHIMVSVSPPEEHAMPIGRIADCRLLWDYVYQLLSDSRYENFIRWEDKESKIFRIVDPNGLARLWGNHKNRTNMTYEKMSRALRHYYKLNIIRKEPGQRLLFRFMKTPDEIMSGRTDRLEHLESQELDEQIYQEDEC
Procedure, shortened: as §1

SPI1 = SPI1 (Homo sapiens, UniProt P17947 1-270)
Procedure, shortened: as §1

SPIB = SPIB (Homo sapiens, UniProt Q01892 1-262)
SPIB, sequence (Q01892 whole entry): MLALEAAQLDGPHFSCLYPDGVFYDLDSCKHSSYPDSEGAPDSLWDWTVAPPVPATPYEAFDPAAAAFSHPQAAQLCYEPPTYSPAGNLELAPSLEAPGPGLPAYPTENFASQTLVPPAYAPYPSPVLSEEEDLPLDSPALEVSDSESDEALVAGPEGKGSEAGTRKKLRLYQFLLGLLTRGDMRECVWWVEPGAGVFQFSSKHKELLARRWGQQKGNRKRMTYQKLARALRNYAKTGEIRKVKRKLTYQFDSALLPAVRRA
Procedure, shortened: as §1

ELK3 = biological target: T8, ELK3 (Homo sapiens, UniProt P41970 1-407)
T8 sequence: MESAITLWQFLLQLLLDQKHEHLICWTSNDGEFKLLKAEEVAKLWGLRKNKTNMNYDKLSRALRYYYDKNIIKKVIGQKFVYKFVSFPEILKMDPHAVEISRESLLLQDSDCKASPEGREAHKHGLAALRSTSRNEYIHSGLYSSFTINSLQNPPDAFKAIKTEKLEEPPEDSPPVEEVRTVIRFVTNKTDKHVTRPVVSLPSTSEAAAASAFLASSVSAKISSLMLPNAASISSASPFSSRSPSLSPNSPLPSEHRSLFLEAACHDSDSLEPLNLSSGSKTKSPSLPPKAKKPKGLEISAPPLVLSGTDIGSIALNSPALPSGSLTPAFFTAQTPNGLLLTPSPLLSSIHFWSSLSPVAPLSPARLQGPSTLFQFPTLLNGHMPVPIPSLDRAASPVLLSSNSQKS
Procedure, shortened: as §1

ETV2 = biological target: T9, ETV2 (Homo sapiens, UniProt O00321 1-342)
T9 sequence: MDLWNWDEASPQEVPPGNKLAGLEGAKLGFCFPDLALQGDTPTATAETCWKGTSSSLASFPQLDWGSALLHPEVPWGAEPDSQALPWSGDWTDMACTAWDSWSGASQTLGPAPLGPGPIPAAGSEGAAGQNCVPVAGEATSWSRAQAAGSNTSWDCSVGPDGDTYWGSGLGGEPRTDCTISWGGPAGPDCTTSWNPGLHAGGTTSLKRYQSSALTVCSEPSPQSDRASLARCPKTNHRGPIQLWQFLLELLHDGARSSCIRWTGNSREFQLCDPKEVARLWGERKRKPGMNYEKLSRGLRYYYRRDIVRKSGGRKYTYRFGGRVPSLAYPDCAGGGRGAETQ
Procedure, shortened: as §1

ELF3 = biological target: T10, ELF3 (Homo sapiens, UniProt P78545 1-371)
T10 sequence: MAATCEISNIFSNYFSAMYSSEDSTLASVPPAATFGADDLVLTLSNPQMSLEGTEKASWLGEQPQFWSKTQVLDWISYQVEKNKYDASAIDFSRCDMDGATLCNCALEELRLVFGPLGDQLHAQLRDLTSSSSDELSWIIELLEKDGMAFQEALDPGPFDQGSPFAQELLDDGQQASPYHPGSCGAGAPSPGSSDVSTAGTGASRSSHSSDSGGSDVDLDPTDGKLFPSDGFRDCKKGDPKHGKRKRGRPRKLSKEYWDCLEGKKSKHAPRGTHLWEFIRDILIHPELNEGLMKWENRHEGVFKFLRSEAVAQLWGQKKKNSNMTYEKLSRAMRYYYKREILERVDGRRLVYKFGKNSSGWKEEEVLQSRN
Procedure, shortened: as §1

GCGACA
binding signal (FEV): 1.02 fold enrichment (6-mer frequency, TF over GST control) | binding signal (SPIC): 1.03 fold enrichment (6-mer frequency, TF over GST control) | binding signal (ERF): 1.04 fold enrichment (6-mer frequency, TF over GST control) | binding signal (ETV3L): 1.04 fold enrichment (6-mer frequency, TF over GST control) | binding signal (SPDEF): 1 fold enrichment (6-mer frequency, TF over GST control) | binding signal (ETV7): 1.05 fold enrichment (6-mer frequency, TF over GST control) | binding signal (ETV3): 1.01 fold enrichment (6-mer frequency, TF over GST control) | binding signal (ETV6): 1.04 fold enrichment (6-mer frequency, TF over GST control)

GGCGTT
binding signal (SPI1): 1.03 fold enrichment (6-mer frequency, TF over GST control) | binding signal (SPIB): 1.05 fold enrichment (6-mer frequency, TF over GST control) | binding signal (ELK3): 1.02 fold enrichment (6-mer frequency, TF over GST control) | binding signal (FEV): 1.01 fold enrichment (6-mer frequency, TF over GST control) | binding signal (SPIC): 1.08 fold enrichment (6-mer frequency, TF over GST control) | binding signal (ETV2): 1.13 fold enrichment (6-mer frequency, TF over GST control) | binding signal (ELF3): 1.1 fold enrichment (6-mer frequency, TF over GST control) | binding signal (ERF): 1.01 fold enrichment (6-mer frequency, TF over GST control) | binding signal (ETV3L): 1.09 fold enrichment (6-mer frequency, TF over GST control)

AGCACG
binding signal (SPIC): 1.02 fold enrichment (6-mer frequency, TF over GST control) | binding signal (ERF): 1.01 fold enrichment (6-mer frequency, TF over GST control)
